Laboratory results taken from the supplement of paper PMC7411054.
Where a name gives a salt, the structure may show the parent alone.

How the values were obtained:
Test in all cases: phenotypically active (imaging signature differs from DMSO and reproducible) at any of 0.3-9 uM (binary (1 = active, 0 = inactive)); higher = active
Settings in all cases: treatment time: 24 h
A549-ACTB-RAB5A = test system: A549-ACTB-RAB5A
In short: (§1)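 Four wells per concentration (0.3, 1, 3 or 9 µM) were treated for 24 h in each of fifteen gene-edited reporter lines from A549, HepG2 and WPMY1 cells, then imaged live. After normalising live-cell features to solvent control wells, deviation was defined as ≥3 of 4 wells lying past the 95th percentile of control Euclidean distances. Reproducibility was defined as a median replicate Pearson correlation above the 95th percentile of non-replicates. Both had to hold for phenotypic activity.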

A549-CANX-COX4 = test system: A549-CANX-COX4
In short: as §1

A549-GM130-SQSTM1 = test system: A549-GM130-SQSTM1
In short: as §1

A549-TP53BP1-CLTA = test system: A549-TP53BP1-CLTA
In short: as §1

A549-TUBA1B-RELA = test system: A549-TUBA1B-RELA
In short: as §1

HepG2-ACTB-RAB5A = test system: HepG2-ACTB-RAB5A
In short: as §1

HepG2-CANX-COX4 = test system: HepG2-CANX-COX4
In short: as §1

HepG2-GM130-SQSTM1 = test system: HepG2-GM130-SQSTM1
In short: as §1

HepG2-TP53BP1-CLTA = test system: HepG2-TP53BP1-CLTA
In short: as §1

HepG2-TUBA1B-RELA = test system: HepG2-TUBA1B-RELA
In short: as §1

WPMY1-ACTB-RAB5A = test system: WPMY1-ACTB-RAB5A
In short: as §1

WPMY1-CANX-COX4 = test system: WPMY1-CANX-COX4
In short: as §1

WPMY1-GM130-SQSTM1 = test system: WPMY1-GM130-SQSTM1
In short: as §1

WPMY1-TP53BP1-CLTA = test system: WPMY1-TP53BP1-CLTA
In short: as §1

WPMY1-TUBA1B-RELA = test system: WPMY1-TUBA1B-RELA
In short: as §1

Measured: phenotypically active

C[N+](C)(C)CC[N+]1(C)Cc2c(Cl)c(Cl)c(Cl)c(Cl)c2C1 [Chlorisondamine diiodide]
inactive: A549-ACTB-RAB5A 0 | A549-CANX-COX4 0 | A549-GM130-SQSTM1 0 | A549-TP53BP1-CLTA 0 | A549-TUBA1B-RELA 0 | HepG2-ACTB-RAB5A 0 | HepG2-CANX-COX4 0 | HepG2-GM130-SQSTM1 0 | HepG2-TP53BP1-CLTA 0 | HepG2-TUBA1B-RELA 0 | WPMY1-ACTB-RAB5A 0 | WPMY1-CANX-COX4 0 | WPMY1-GM130-SQSTM1 0 | WPMY1-TP53BP1-CLTA 0 | WPMY1-TUBA1B-RELA 0

Cc1n[nH]c(=O)[nH]c1=O [Azathymine, 6]
inactive: A549-ACTB-RAB5A 0 | A549-CANX-COX4 0 | A549-GM130-SQSTM1 0 | A549-TP53BP1-CLTA 0 | A549-TUBA1B-RELA 0 | HepG2-ACTB-RAB5A 0 | HepG2-CANX-COX4 0 | HepG2-GM130-SQSTM1 0 | HepG2-TP53BP1-CLTA 0 | HepG2-TUBA1B-RELA 0 | WPMY1-ACTB-RAB5A 0 | WPMY1-CANX-COX4 0 | WPMY1-GM130-SQSTM1 0 | WPMY1-TP53BP1-CLTA 0 | WPMY1-TUBA1B-RELA 0

CCOC(=O)[C@H](CCc1ccccc1)N[C@@H](C)C(=O)N1CCC[C@H]1C(=O)O [enalapril]
inactive: A549-ACTB-RAB5A 0 | A549-CANX-COX4 0 | A549-GM130-SQSTM1 0 | A549-TP53BP1-CLTA 0 | A549-TUBA1B-RELA 0 | HepG2-ACTB-RAB5A 0 | HepG2-CANX-COX4 0 | HepG2-GM130-SQSTM1 0 | HepG2-TP53BP1-CLTA 0 | HepG2-TUBA1B-RELA 0 | WPMY1-ACTB-RAB5A 0 | WPMY1-CANX-COX4 0 | WPMY1-GM130-SQSTM1 0 | WPMY1-TP53BP1-CLTA 0 | WPMY1-TUBA1B-RELA 0

CCOC(=O)C1=C(C)NC(=S)N[C@H]1c1cccc(O)c1 [Monastrol]
inactive: A549-ACTB-RAB5A 0 | A549-CANX-COX4 0 | A549-GM130-SQSTM1 0 | A549-TP53BP1-CLTA 0 | A549-TUBA1B-RELA 0 | HepG2-ACTB-RAB5A 0 | HepG2-CANX-COX4 0 | HepG2-GM130-SQSTM1 0 | HepG2-TP53BP1-CLTA 0 | HepG2-TUBA1B-RELA 0 | WPMY1-ACTB-RAB5A 0 | WPMY1-CANX-COX4 0 | WPMY1-GM130-SQSTM1 0 | WPMY1-TP53BP1-CLTA 0 | WPMY1-TUBA1B-RELA 0

COc1ccc([C@@H]2Sc3ccccc3N(CCN(C)C)C(=O)[C@@H]2OC(C)=O)cc1 [diltiazem]
inactive: A549-ACTB-RAB5A 0 | A549-CANX-COX4 0 | A549-GM130-SQSTM1 0 | A549-TP53BP1-CLTA 0 | A549-TUBA1B-RELA 0 | HepG2-ACTB-RAB5A 0 | HepG2-CANX-COX4 0 | HepG2-GM130-SQSTM1 0 | HepG2-TP53BP1-CLTA 0 | HepG2-TUBA1B-RELA 0 | WPMY1-ACTB-RAB5A 0 | WPMY1-CANX-COX4 0 | WPMY1-GM130-SQSTM1 0 | WPMY1-TP53BP1-CLTA 0 | WPMY1-TUBA1B-RELA 0

CN(C)CCC[C@@]1(c2ccc(F)cc2)OCc2cc(C#N)ccc21 [escitalopram]
inactive: A549-ACTB-RAB5A 0 | A549-CANX-COX4 0 | A549-GM130-SQSTM1 0 | A549-TP53BP1-CLTA 0 | A549-TUBA1B-RELA 0 | HepG2-ACTB-RAB5A 0 | HepG2-CANX-COX4 0 | HepG2-GM130-SQSTM1 0 | HepG2-TP53BP1-CLTA 0 | HepG2-TUBA1B-RELA 0 | WPMY1-ACTB-RAB5A 0 | WPMY1-CANX-COX4 0 | WPMY1-GM130-SQSTM1 0 | WPMY1-TP53BP1-CLTA 0 | WPMY1-TUBA1B-RELA 0

CC[N+](C)(C)c1cccc(O)c1 [edrophonium]
inactive: A549-ACTB-RAB5A 0 | A549-CANX-COX4 0 | A549-GM130-SQSTM1 0 | A549-TP53BP1-CLTA 0 | A549-TUBA1B-RELA 0 | HepG2-ACTB-RAB5A 0 | HepG2-CANX-COX4 0 | HepG2-GM130-SQSTM1 0 | HepG2-TP53BP1-CLTA 0 | HepG2-TUBA1B-RELA 0 | WPMY1-ACTB-RAB5A 0 | WPMY1-CANX-COX4 0 | WPMY1-GM130-SQSTM1 0 | WPMY1-TP53BP1-CLTA 0 | WPMY1-TUBA1B-RELA 0

C[C@H](CCC(=O)NCC(=O)O)[C@H]1CC[C@H]2[C@@H]3[C@H](O)C[C@@H]4C[C@H](O)CC[C@]4(C)[C@H]3C[C@H](O)[C@]12C [Glycocholic acid]
inactive: A549-ACTB-RAB5A 0 | A549-CANX-COX4 0 | A549-GM130-SQSTM1 0 | A549-TP53BP1-CLTA 0 | A549-TUBA1B-RELA 0 | HepG2-ACTB-RAB5A 0 | HepG2-CANX-COX4 0 | HepG2-GM130-SQSTM1 0 | HepG2-TP53BP1-CLTA 0 | HepG2-TUBA1B-RELA 0 | WPMY1-ACTB-RAB5A 0 | WPMY1-CANX-COX4 0 | WPMY1-GM130-SQSTM1 0 | WPMY1-TP53BP1-CLTA 0 | WPMY1-TUBA1B-RELA 0

CC1(C)CCC(c2ccc(Cl)cc2)=C(CN2CCN(c3ccc(C(=O)NS(=O)(=O)c4ccc(N[C@H](CCN5CCOCC5)CSc5ccccc5)c(S(=O)(=O)C(F)(F)F)c4)cc3)CC2)C1 [navitoclax]
inactive: A549-ACTB-RAB5A 0 | A549-CANX-COX4 0 | A549-GM130-SQSTM1 0 | A549-TP53BP1-CLTA 0 | A549-TUBA1B-RELA 0 | HepG2-ACTB-RAB5A 0 | HepG2-CANX-COX4 0 | HepG2-GM130-SQSTM1 0 | HepG2-TP53BP1-CLTA 0 | HepG2-TUBA1B-RELA 0 | WPMY1-ACTB-RAB5A 0 | WPMY1-CANX-COX4 0 | WPMY1-GM130-SQSTM1 0 | WPMY1-TP53BP1-CLTA 0 | WPMY1-TUBA1B-RELA 0

O=P(O)(O)C(O)(Cc1cccnc1)P(=O)(O)O [risedronate]
inactive: A549-ACTB-RAB5A 0 | A549-CANX-COX4 0 | A549-GM130-SQSTM1 0 | A549-TP53BP1-CLTA 0 | A549-TUBA1B-RELA 0 | HepG2-ACTB-RAB5A 0 | HepG2-CANX-COX4 0 | HepG2-GM130-SQSTM1 0 | HepG2-TP53BP1-CLTA 0 | HepG2-TUBA1B-RELA 0 | WPMY1-ACTB-RAB5A 0 | WPMY1-CANX-COX4 0 | WPMY1-GM130-SQSTM1 0 | WPMY1-TP53BP1-CLTA 0 | WPMY1-TUBA1B-RELA 0

OCCn1cc(-c2cnc3nnn(Cc4ccc5ncccc5c4)c3n2)cn1
inactive: A549-ACTB-RAB5A 0 | A549-CANX-COX4 0 | A549-GM130-SQSTM1 0 | A549-TP53BP1-CLTA 0 | A549-TUBA1B-RELA 0 | HepG2-ACTB-RAB5A 0 | HepG2-CANX-COX4 0 | HepG2-GM130-SQSTM1 0 | HepG2-TP53BP1-CLTA 0 | HepG2-TUBA1B-RELA 0 | WPMY1-ACTB-RAB5A 0 | WPMY1-CANX-COX4 0 | WPMY1-GM130-SQSTM1 0 | WPMY1-TP53BP1-CLTA 0 | WPMY1-TUBA1B-RELA 0

CCN(Cc1ccncc1)C(=O)C(CO)c1ccccc1 (stereo not given) [tropicamide]
inactive: A549-ACTB-RAB5A 0 | A549-CANX-COX4 0 | A549-GM130-SQSTM1 0 | A549-TP53BP1-CLTA 0 | A549-TUBA1B-RELA 0 | HepG2-ACTB-RAB5A 0 | HepG2-CANX-COX4 0 | HepG2-GM130-SQSTM1 0 | HepG2-TP53BP1-CLTA 0 | HepG2-TUBA1B-RELA 0 | WPMY1-ACTB-RAB5A 0 | WPMY1-CANX-COX4 0 | WPMY1-GM130-SQSTM1 0 | WPMY1-TP53BP1-CLTA 0 | WPMY1-TUBA1B-RELA 0

CCCc1nn(C)c2c(=O)[nH]c(-c3cc(S(=O)(=O)N4CCN(C)CC4)ccc3OCC)nc12 [Sildenafil citrate]
inactive: A549-ACTB-RAB5A 0 | A549-CANX-COX4 0 | A549-GM130-SQSTM1 0 | A549-TP53BP1-CLTA 0 | A549-TUBA1B-RELA 0 | HepG2-ACTB-RAB5A 0 | HepG2-CANX-COX4 0 | HepG2-GM130-SQSTM1 0 | HepG2-TP53BP1-CLTA 0 | HepG2-TUBA1B-RELA 0 | WPMY1-ACTB-RAB5A 0 | WPMY1-CANX-COX4 0 | WPMY1-GM130-SQSTM1 0 | WPMY1-TP53BP1-CLTA 0 | WPMY1-TUBA1B-RELA 0
